Source: PubChem BioAssay (Tox21)
The source made the active and inactive calls. Calls follow the shape of the dose curve; as a rule, active = well fitted activation curve with a large enough effect in the repeat runs; inconclusive = weak or mixed curves; inactive = flat fitted curve, though single readings scatter.

These molecules were tested against Androgen receptor (Homo sapiens) (UniProt P10275) (assay: qHTS assay to identify small molecule agonists of the androgen receptor (AR) signaling pathway using the MDA cell line (AID 743040; also: nearly all actives have a fitted effect of over 20% in size)). Conditions: MDA-kb2 AR-luc cells, MMTV luciferase, 16 h; series mostly up to 70.3 µM; activity change: at the top concentration.
Text: National Center for Advancing Translational Sciences [NCATS]
NIH Chemical Genomics Center [NCGC]
U.S. Environmental Protection Agency [EPA]
National Institutes of Environmental Health Sciences [NIEHS]
National Toxicology Program [NTP]
U.S. Food and Drug Administration [FDA]
Androgen receptor (AR), a nuclear hormone receptor, plays a critical role in AR-dependent prostate cancer and other androgen related diseases. Endocrine disrupting chemicals (EDCs) and their interactions with steroid hormone receptors like AR may cause disruption of normal endocrine function as well as interfere with metabolic homeostasis, reproduction, developmental and behavioral functions. To identify the compounds that activate AR signaling, MDA-kb2 AR-luc cell line (from ATCC, deposited by Wilson et al.) was used to screen the Tox21 10K compound library. MDA-kb2 AR-luc cell line is human breast carcinoma cell line that was stably transfected with a luciferase reporter gene under control of the MMTV promoter containing response elements for both androgen receptor (AR) and glucocorticoid receptor (GR).
Tox21 Assay Protocol Summary:
MDA-kb2 AR-luc cells were dispensed at 3,000 cells/5 uL/well of culture medium into white wall/solid-bottom 1536-well plates using a Multidrop Combi (ThermoFisher Scientific, Waltham, MA) dispenser. After the assay plates were incubated at 37C and 0% CO2 for 5 h, 23 nL of compounds dissolved in DMSO, positive controls or DMSO only was transferred to the assay plate by a Pintool station (Kalypsys, San Diego, CA). The plates were incubated at 37C and 0% CO2 for 16 h. Then 4 uL of ONE-Glo reagent (Promega, Madison, WI) was added to each plate using a Bioraptr Flying Reagent Dispenser (FRD) workstation (Beckman Coulter, Indianapolis, IN, USA) and luminescence was quantified on a ViewLux (PerkinElmer, Shelton, CT) plate reader after 30 min incubation at room temperature.
% is scaled to controls: 0 for no effect and ±100 for the full control effect; potency is read from the fitted curve at half-maximal effect.

Chain of Androgen receptor (Homo sapiens) (P10275 whole entry, looked up): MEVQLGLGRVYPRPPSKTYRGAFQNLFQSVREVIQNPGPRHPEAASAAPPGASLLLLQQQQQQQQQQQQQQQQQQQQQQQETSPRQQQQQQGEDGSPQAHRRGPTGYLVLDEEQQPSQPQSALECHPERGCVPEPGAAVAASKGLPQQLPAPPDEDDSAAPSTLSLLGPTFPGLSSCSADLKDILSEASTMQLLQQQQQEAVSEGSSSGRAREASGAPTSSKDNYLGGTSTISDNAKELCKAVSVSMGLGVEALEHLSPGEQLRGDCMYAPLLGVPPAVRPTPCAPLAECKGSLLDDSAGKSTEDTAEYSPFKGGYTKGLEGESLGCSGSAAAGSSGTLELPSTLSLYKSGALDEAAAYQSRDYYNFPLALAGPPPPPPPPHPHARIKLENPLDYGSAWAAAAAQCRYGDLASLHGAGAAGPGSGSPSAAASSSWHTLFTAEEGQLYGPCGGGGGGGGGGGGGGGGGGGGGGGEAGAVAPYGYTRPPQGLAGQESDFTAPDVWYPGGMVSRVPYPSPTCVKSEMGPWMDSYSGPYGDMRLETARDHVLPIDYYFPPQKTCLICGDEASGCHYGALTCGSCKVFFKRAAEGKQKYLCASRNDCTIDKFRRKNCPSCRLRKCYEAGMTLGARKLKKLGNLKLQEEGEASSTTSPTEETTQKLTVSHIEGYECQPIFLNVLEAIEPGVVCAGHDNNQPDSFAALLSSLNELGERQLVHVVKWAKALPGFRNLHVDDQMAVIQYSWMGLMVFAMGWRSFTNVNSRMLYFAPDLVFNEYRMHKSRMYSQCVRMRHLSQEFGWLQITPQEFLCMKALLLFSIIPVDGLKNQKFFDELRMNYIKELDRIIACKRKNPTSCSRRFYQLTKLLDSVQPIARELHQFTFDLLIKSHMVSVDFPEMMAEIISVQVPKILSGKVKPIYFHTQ

SMILES	Potency	activity change
C[C@]12CC[C@H]3C(=CCc4cc(O)ccc43)[C@@H]1CCC2=O	5.45 µM (active)	–
COc1cc(C=C2CCC/C(=C\c3ccc(O)c(OC)c3)C2=O)ccc1O	–	-12.5% (inactive)
CN1CCN(C2Cc3ccccc3Sc3ccc(Cl)cc32)CC1 (stereo not given)	–	-12.2% (inactive)
COc1ccccc1OCCNCC(O)COc1cccc2[nH]c3ccccc3c12 (stereo not given)	–	-9.52% (inactive)
N#CSCSc1nc2ccccc2s1	–	-8.65% (inactive)
CCC(C)(C)c1cc(O)c(C(C)(C)CC)cc1O	–	-1.7% (inactive)
NC(=O)c1ccccc1N	–	0.942% [at 95 µM, active compounds read high] (inactive)
C=C1C(C)(C)[C@@]2(Cl)C(Cl)[C@]1(Cl)C(Cl)(Cl)C2(Cl)Cl (stereo not given in full)	–	-8.8% (inactive)
CCN=c1cc2oc3cc(NCC)c(C)cc3c(-c3ccccc3C(=O)OCC)c-2cc1C	inactive	–
C=CC(C)(CCC=C(C)C)OC(=O)/C=C/c1ccccc1 (stereo not given)	–	2.3% (inactive)
C[C@@H]1CC[C@H]2C(C)(C)[C@H]3C[C@@]12CC[C@@]3(C)O	–	-0.228% (inactive)
Nc1ccc2cc3ccc(N)cc3nc2c1	inactive	–
O=C(O)c1cccc(Cl)n1	–	1.71% (inactive)
O=C1c2c(O)ccc(O)c2C(=O)c2c(NCCNCCO)ccc(NCCNCCO)c21	–	-11.6% [at 32.5 µM, active compounds read high] (inactive)
CN(C)c1ccc(N=NS(=O)(=O)O)cc1	–	-10.2% (inactive)
CN(C)CCOC(c1ccccc1)c1ccccc1 (tested in a mixture with another compound)	–	-2.91% [at 95 µM, active compounds read high] (inactive)
Cc1ccc(N)cc1O	–	6.53% (inactive)
C[n+]1c2cc(N)ccc2cc2ccc(N)cc21 (tested in a mixture with another compound)	–	-6.47% (inactive)
CCN=C1C=CC(=C(c2ccc(N(CC)CC)cc2)c2ccc(N(CC)CC)cc2)c2ccccc21	–	-11.7% (inactive)
O=C1NCCN1CCN1CCC(c2cn(-c3ccc(F)cc3)c3ccc(Cl)cc23)CC1	inactive	–

SMILES	Potency	activity change
O=C(Oc1ccccc1)c1cccc(C(=O)Oc2ccccc2)c1	–	30.7% [at 95 µM, active compounds read high] (inactive)
CCCCCCOc1ccc(O)cc1	–	-0.663% (inactive)
NC(=O)c1nc(-c2cccc(-c3cc(F)ccc3OCC(F)(F)C(F)(F)F)c2)n[nH]1	–	-11.6% (inactive)
c1cc(OCC2CO2)cc(OCC2CO2)c1 (stereo not given)	–	1.04% (inactive)
O=C1C=CC(=O)N1c1ccccc1	–	-12.2% (inactive)
COCC(=O)O[C@]1(CCN(C)CCCc2nc3ccccc3[nH]2)CCc2cc(F)ccc2[C@@H]1C(C)C	–	-12.1% (inactive)
O=C(NO)c1ccccc1	–	-5.29% (inactive)
N[C@@H](CSSC[C@H](N)C(=O)O)C(=O)O	–	1.68% (inactive)
Oc1ccc(-c2ccccc2)c(Cl)c1	68.6 µM (active)	–
O=C(O)Cc1ccc(OCCNC[C@H](O)c2ccccc2)cc1	–	0.998% (inactive)
C[Si](C)(C)Cl	–	-1.57% (inactive)
CCCCCCCCCCCCN(CCO)CCO	–	-9.67% (inactive)
O=Cc1ccc(F)cc1	–	-0.147% (inactive)
Cc1oc(-c2ccccc2)nc1CCOc1ccc(C[C@H](Nc2ccccc2C(=O)c2ccccc2)C(=O)O)cc1	–	-9.45% (inactive)
CC1(C)C(=O)N(Br)C(=O)N1Br	–	-0.52% (inactive)
c1ccc(Sc2ccccc2)cc1	–	1.88% (inactive)
CCCCCCCCCCOCC(O)CN (stereo not given)	–	-11.6% (inactive)
C=CC(=O)OCCC#N	–	3.04% [at 95 µM, active compounds read high] (inactive)
CC(C)(c1cc(Br)c(OCCO)c(Br)c1)c1cc(Br)c(OCCO)c(Br)c1	–	-12.8% (inactive)
CCCN(CCc1cccs1)[C@H]1CCc2c(O)cccc2C1	–	-5.17% (inactive)
